Results taken from PubChem BioAssay.
Calls of active or inactive are those of the source.

Experiments:
Albumin (Bos taurus) = Albumin (Bos taurus) (UniProt P02769); assay: bovine serum albumin binders on microarray, profiling panel, artefact control for SMM control protein annotation, biochemical, small-molecule microarray, Alexa647 label, 635/667 nm fluorescence (AID 1118); conditions: BSA-A647 binding, fluorescence 635 nm, higher = more signal;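 also: score merges 667 nm emission intensity and signal-to-noise per printed compound spot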
[1] = small-molecule microarray binders of probe aXIP, primary screen, biochemical, NeuroSMM set, 635/667 nm fluorescence (AID 1119); conditions: higher = more signal, called active from +8 up or from −8 down;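 also: probe is the protein aXip251-270 applied at 1 µg/mL to compound-printed slides; binding of probe to printed compounds measured as 667 nm fluorescence plus signal to noise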
[2] = small-molecule binders of probe aNOTCH3, primary screen, biochemical, small-molecule microarray, 635/667 nm fluorescence (AID 1120); conditions: higher = more signal;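 also: probe is a biotin-tagged antibody raised against NOTCH3 rather than NOTCH3 protein; score merges spot fluorescence near 667 nm with spot signal to noise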
[3] = small-molecule binders of probe aNOTCH2, primary screen, biochemical, small-molecule microarray, 635/667 nm fluorescence (AID 1121); conditions: higher = more signal;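 also: score merges feature fluorescence read at 667 nm with its signal to noise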
[4] = molecular target: Carbonic anhydrase 2 (Homo sapiens) (UniProt P00918); assay: CAII small-molecule binders, profiling panel, biochemical, small-molecule microarray, Alexa647-labelled CAII (AID 1122); conditions: CAII-A647 binding fluorescence, higher = more signal
[5] = COS7 lysate on small-molecule microarray, probe aHis, 635 nm (AID 1123); conditions: COS7 cell lysate, fluorescence, higher = more signal;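 also: z-score combines 667nm fluorescence intensity with signal-to-noise per printed compound spot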
[6] = compound binding in COS7 lysate, probe aLAP1, primary screen, cell lysate, small-molecule microarray (AID 1124); conditions: probe aLAP1, fluorescence, higher = more signal;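 also: lysate comes from COS7 cells expressing LAP1 and is applied at 0.3 µg/mL; score merges spot fluorescence near 667 nm with signal-to-noise over triplicate slides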
Sam68 (KHDRBS1) = assay: Sam68 small-molecule binders, primary screen, biochemical, small-molecule microarray, 635 nm fluorescence (AID 1125); conditions: small-molecule microarray binding, higher = more signal;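 also: score merges 667 nm channel intensity with signal to noise over triplicate slides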
[7] = system: Chordin-like protein 2 (CHRDL2); assay: CHRDL2 small-molecule binders, primary screen, biochemical, small-molecule microarray, 635 nm fluorescence (AID 1126); conditions: small-molecule microarray binding, fluorescence 635 nm; higher = more signal;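 also: printed compound slides probed with Chrdl2 protein at 4 µg/mL for 1 h at 4 C; score merges 667 nm emission intensity with signal to noise over three replicate slides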
[8] = molecular target: Concanavalin-A (Canavalia ensiformis) (UniProt P02866); assay: ConA small-molecule binders, primary screen, artefact control for SMM control protein annotation, biochemical, small-molecule microarray, Alexa647 label, 635 nm (AID 1127); conditions: ConA-A647 binding fluorescence, higher = more signal;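 also: z combines 667 nm emission intensity with signal-to-noise across three replicate slides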
Chain of Concanavalin-A (Canavalia ensiformis) (P02866 whole entry, looked up): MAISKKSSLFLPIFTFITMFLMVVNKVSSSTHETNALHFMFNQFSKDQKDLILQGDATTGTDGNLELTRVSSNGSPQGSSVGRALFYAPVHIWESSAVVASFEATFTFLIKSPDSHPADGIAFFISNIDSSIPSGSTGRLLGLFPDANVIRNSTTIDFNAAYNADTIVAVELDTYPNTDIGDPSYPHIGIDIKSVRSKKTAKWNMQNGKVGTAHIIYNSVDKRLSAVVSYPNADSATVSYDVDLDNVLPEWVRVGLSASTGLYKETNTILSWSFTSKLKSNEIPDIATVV

Chain of Albumin (Bos taurus) (P02769 whole entry, looked up): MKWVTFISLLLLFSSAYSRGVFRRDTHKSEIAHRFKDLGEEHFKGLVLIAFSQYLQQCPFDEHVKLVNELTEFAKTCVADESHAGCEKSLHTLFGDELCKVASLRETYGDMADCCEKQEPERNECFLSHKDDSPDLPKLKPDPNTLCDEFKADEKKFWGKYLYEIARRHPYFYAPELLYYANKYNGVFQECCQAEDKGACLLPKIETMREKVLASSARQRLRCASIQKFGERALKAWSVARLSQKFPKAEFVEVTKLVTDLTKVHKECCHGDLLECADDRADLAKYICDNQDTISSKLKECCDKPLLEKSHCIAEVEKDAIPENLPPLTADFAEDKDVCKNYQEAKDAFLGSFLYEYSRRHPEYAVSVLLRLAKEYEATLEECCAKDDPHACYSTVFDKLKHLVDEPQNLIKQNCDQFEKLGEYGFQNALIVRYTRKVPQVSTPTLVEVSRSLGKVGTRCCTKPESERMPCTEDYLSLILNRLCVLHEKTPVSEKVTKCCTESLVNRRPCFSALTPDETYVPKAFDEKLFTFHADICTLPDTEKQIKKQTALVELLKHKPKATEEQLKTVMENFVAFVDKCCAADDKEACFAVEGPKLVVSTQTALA

SMILES	composite z-score (Albumin (Bos taurus))	composite Z-score [1]	composite z-score [2]	composite z-score [3]	composite z-score [4]	composite z-score [5]	composite z-score [6]	composite z-score (Sam68 (KHDRBS1))	composite z-score [7]	composite z-score [8]
CC(=O)n1cc(C(O)C2C=CC3C(=O)N(Cc4ccccc4)C(=O)C3N2n2cnnc2)c2ccccc21 (stereo not given)	0.136	-0.213 (inactive)	0.0576	-0.0304	0.444	0.983	0.281	-0.0572	-0.243	0.458
C=CCC(OC(C)=O)[C@@H]1[C@@H](N(Cc2ccc(-c3ccccc3)cc2)C(=O)c2cccc3ccccc23)c2cc(OCCCO)ccc2N1C(=O)Cc1ccc2ccccc2c1 (stereo not given in full)	0.413	-0.277 (inactive)	-0.0345	-0.0891	-0.0417	0.321	0.194	-0.35	-0.133	-0.353
C[n+]1ccc(CCCO)cc1	-0.911	0.165 (inactive)	0.182	-0.0211	0.321	2.53	1.6	0.0844	0.127	-0.0858
COC(=O)[C@@]1(Cc2ccc(OC)cc2)[C@H]2c3cc(C(=O)N(C)C)n(Cc4nc5ccccc5[nH]4)c3C[C@H]2CN1C(=O)c1ccccc1	0.997	-0.119 (inactive)	0.515	-0.112	0.781	2.27	-0.0637	1.32	-0.54	1.19
C=CCOC(=O)[C@@H]1[C@H]2C(=O)O[C@H](c3ccccc3)[C@H](c3ccccc3)N2[C@H](c2ccc(OCCOC(=O)[C@H]3C[C@H]4C(=O)N[C@@H](CCCC[N+](C)(C)C)C(=O)N4[C@H]3c3ccc(O)cc3)cc2)[C@@]12C(=O)Nc1ccc(I)cc12	-0.914	4.1 (inactive)	0.147	-0.0843	0.534	2.74	0.577	1.3	1.16	1.19
NC(=O)NCC#Cc1ccc2c(c1)[C@]1(C(=O)N2)[C@H](c2ccc(O)cc2)N2[C@H](c3ccccc3)[C@H](c3ccccc3)OC(=O)[C@H]2[C@@H]1C(=O)Nc1nc2ccccc2s1	0.121	0.0296 (inactive)	-0.0259	-0.0203	0.431	0.66	0.11	0.637	1.17	0.962
C=CCNC(=O)[C@@H]1[C@H]2C(=O)O[C@H](c3ccccc3)[C@H](c3ccccc3)N2[C@H](c2ccc(OCCO)cc2)[C@@]12C(=O)N(C(=O)OCCOC)c1ccc(C#CC3=CCCCC3)cc12	0.498	0.223 (inactive)	0.144	-0.0832	0.621	0.634	0.923	1.3	0.606	1.15
[N-]=[N+]=Nc1ccccc1[C@H]1OC(c2ccc(OCCCO)cc2)=N[C@@]1(CCS(=O)(=O)c1ccccc1)C(=O)N1CCCCC1	0.949	-0.311 (inactive)	0.355	-0.0439	0.647	2.65	0.0866	1.3	-0.106	1.19
C=C(/C(=C/C[C@@H](OC(=O)c1ccncc1)c1ccccc1OCCO)c1cc(C(=O)OC)ccc1OC)C(C)C	0.359	-0.0951 (inactive)	0.138	-0.0895	0.676	1.75	0.457	1.25	0.0435	0.474
C=C[C@H](COC(C)=O)NS(=O)(=O)c1ccc(Br)cc1	0.0793	0.131 (inactive)	-0.217	-0.106	-0.111	-0.0413	-0.0354	-0.603	1.14	0.43
CCOC(=O)C1=CC[C@@H](c2ccc([N+](=O)[O-])cc2)N(S(=O)(=O)c2ccc(C)cc2)[C@H]1c1ccccc1	0.845	0.312 (inactive)	0.233	-0.0297	0.373	2.21	0.359	1.28	0.402	0.842
CC(C)(C)OC(=O)CC[C@@]1(C(=O)O)N=C(c2ccc(OCCCO)cc2)O[C@@H]1c1ccccc1	0.273	-0.204 (inactive)	-0.1	-0.0037	0.824	1.98	-0.021	0.721	-0.811	0.335
CC(=O)NCCCC[C@@H]1NC(=O)[C@@H]2C[C@H](C(=O)O)[C@H](c3ccc(O)cc3)N2C1=O	-0.757	1.77 (inactive)	-0.594	-0.1	0.658	-0.0142	-0.0574	-1.04	-0.755	0.092
C=C(CCCC)/C(=C/C[C@@H](OC(C)=O)c1ccc(CO)o1)c1cc(C(=O)OC)ccc1OC	0.557	0.378 (inactive)	-0.0195	-0.0741	0.57	0.69	0.557	1.29	0.182	0.851
COCCOC(=O)N1C(=O)[C@@]2(c3cc(C#CC4(O)CCCCCC4)ccc31)[C@H](c1ccccc1OCCO)N1[C@H](c3ccccc3)[C@H](c3ccccc3)OC(=O)[C@H]1[C@@H]2C(N)=O	-0.205	-0.02 (inactive)	0.0282	-0.0942	0.378	0.994	-0.394	1.31	0.476	1.15
CN(C)CCCN1C(=O)[C@@]2(c3ccc([N+](=O)[O-])cc3)CC(=O)N(CC34CC5CC(CC(C5)C3)C4)[C@@H]2c2ccc(CO)cc21	-0.348	-0.184 (inactive)	-0.208	-0.0391	0.76	1.08	0.538	0.503	-0.304	0.412
NC(=O)NCC#Cc1ccc2c(c1)[C@]1(C(=O)N2)[C@H](C(=O)Nc2nc3ccccc3s2)[C@H]2C(=O)O[C@H](c3ccccc3)[C@H](c3ccccc3)N2[C@@H]1c1ccc(O)cc1	-0.0229	0.157 (inactive)	0.114	0.103	0.0856	-0.482	0.274	0.846	0.402	1.07
NCCCCCCNC(=O)[C@H]1C[C@H]2C(=O)N[C@@H](Cc3ccccc3)C(=O)N2[C@H]1c1ccc(O)cc1	0.855	0.126 (inactive)	-0.0048	-0.176	0.778	0.734	0.205	1.03	-0.14	1.2
NC(=O)N1C(=O)C2C(C1=O)C1C=C(CCCO)C2C(c2cccs2)N1Cc1cc2c(cc1Br)OCO2 (stereo not given)	0.429	-0.483 (inactive)	-0.0328	-0.12	0.757	1.04	-0.0752	0.234	-0.663	0.827
NCCCCCCNC(=O)[C@@H]1C[C@@H]2C(=O)N3CCC[C@H]3C(=O)N2[C@@H]1c1ccc(O)cc1	0.654	-0.259 (inactive)	-0.0647	-0.182	0.291	1.32	0.81	1.25	0.417	1.15
CO[C@H]1O[C@H](CO)[C@@H](OC(=O)Nc2ccc(C(F)(F)F)cc2)[C@H](OC(=O)Nc2ccc3c(c2)OCO3)[C@H]1OC(=O)Nc1ccc2c(c1)OCO2	0.72	1.42 (inactive)	0.169	0.0062	0.767	2.67	0.59	1.3	-0.146	1.14
CC(C)C(O)C1C=CC2C(=O)N(C)C(=O)C2N1Nc1ccccc1 (stereo not given)	1.04	0.469 (inactive)	0.585	0.45	0.812	1.86	1.01	1.12	0.164	0.871
O=C1NC(=O)C2C1C=CC(C(O)c1c(F)cccc1Cl)N2Nc1ccccn1 (stereo not given)	0.179	-0.527 (inactive)	-0.0009	0.0203	0.805	-0.42	1	0.0076	0.676	-0.453
COc1ccc(C(O)C2C=CC3C(=O)N(Cc4ccccc4)C(=O)C3N2n2cnnc2)c2ccccc12 (stereo not given)	0.626	0.624 (inactive)	-0.0238	-0.125	0.783	1.65	0.686	1.01	-2.13	0.388
COC(=O)c1c(CC[C@@H](CO)NC(=O)N[C@H](Cn2cc(-c3ccccc3C)nn2)C(C)C)oc(C(C)=O)c1C(=O)OC	0.119	-0.115 (inactive)	-0.0731	-0.075	0.0708	-0.363	-0.108	-1.08	-0.767	0.43
COCCOC(=O)N1C(=O)[C@@]2(c3cc(C#CC4=CCCCC4)ccc31)[C@H](C(=O)N1CCN(c3ncccn3)CC1)[C@H]1C(=O)O[C@H](c3ccccc3)[C@H](c3ccccc3)N1[C@@H]2c1ccc(O)cc1	0.649	0.215 (inactive)	0.061	-0.0304	0.541	1.09	0.615	1.29	0.204	1.13
CC(C)CN1C(=O)[C@@]2(Cc3ccccc31)c1ccccc1C(=O)N(Cc1ccccc1C(F)(F)F)[C@H]2c1ccc(CO)cc1	-0.139	0.174 (inactive)	-0.172	-0.157	-0.381	-0.562	-0.438	-2.12	-0.846	0.027
